Compounds with a hit are over-represented: about 2.3% of the library has one in this group of screens.
Mcl1 Bid PPI – disrupts binding of human Mcl-1 to Bid peptide. inhibition, % at 21.7 µM. 220,000 compounds, 0.97% hits. Q07820. TR-FRET Mcl-1/Bid-Dy647 peptide binding, 1536-well;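 active = compounds that cut the binding signal by more than half at the single screening dose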;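 note: His-tagged Mcl-1 with europium anti-His antibody binding Bid BH3 peptide; 0% = Mcl-1 plus peptide wells and 100% = peptide-only wells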
Target sequence (Q07820 whole entry, looked up): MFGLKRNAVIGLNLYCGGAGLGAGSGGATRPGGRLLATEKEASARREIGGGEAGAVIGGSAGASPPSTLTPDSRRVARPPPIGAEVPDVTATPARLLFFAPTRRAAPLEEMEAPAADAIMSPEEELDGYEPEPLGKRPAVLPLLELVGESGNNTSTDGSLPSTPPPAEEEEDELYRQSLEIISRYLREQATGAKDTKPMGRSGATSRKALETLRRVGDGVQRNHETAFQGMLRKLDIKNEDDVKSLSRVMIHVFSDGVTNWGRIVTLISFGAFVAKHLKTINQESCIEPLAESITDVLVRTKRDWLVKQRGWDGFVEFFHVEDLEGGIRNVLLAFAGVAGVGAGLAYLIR
Bcl-xL primary – inhibitors of human Bcl-xL. GST-Bcl-xL / FITC-Bim BH3 peptide fluorescence polarization. 320,000 compounds, 0.7% hits. AID 2129. Q07817. inhibition, % at 10.9 µM;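 active = inhibition above the mean of all tested compounds plus 3 SD, cutoff set per campaign, cut at about 30% in these data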;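 note: 0% = DMSO wells and 100% = unlabeled Bim-BH3 peptide competitor; inhibitors lower millipolarization by displacing the labeled peptide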
Bim-Mcl-1 – human Bim-Mcl-1 interaction inhibition. Q07820. Bead-based flow cytometry, Bim peptide-Mcl-1 binding. inhibition, % at 10 µM. 190,000 compounds, 0.1% hits; in the data active = inhibition above about 40%;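 note: 0% = no compound tracer wells and 100% = peptide blocker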
Mcl1-Noxa inh – disrupts binding of human Mcl-1 to Noxa peptide. AID 1022. Q07820. inhibition, % at 21.7 µM. 220,000 compounds, 1.5% hits. TR-FRET Mcl-1/Noxa peptide binding, 2 h;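 active = compounds that cut the protein-peptide binding signal by more than 50% relative to plate controls in a single-dose test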;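 note: His-tagged Mcl-1 with rhodamine Noxa BH3 peptide and terbium anti-His antibody; 0% = Mcl-1 plus Noxa peptide wells and 100% = peptide-only wells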
GLD-1 RNA inh – GLD-1-TGE RNA interaction inhibition (C. elegans); inhibition, % at 5.96 µM; 320,000 compounds, 0.44% hits; AID 2280; purified GLD-1 + fluorescein TGE RNA, fluorescence polarization; Q17339;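 active = percent inhibition above a per-plate cutoff, the plate mean of test compounds plus 3 SD, cut at about 30% in these data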;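 note: 0% = DMSO wells with GLD-1 and probe and 100% = wells lacking GLD-1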
MCL1 BIM primary – inhibitors of human MCL1 binding to BIM-BH3 peptide. Q07820. 320,000 compounds, 0.68% hits. GST-MCL1 / FITC-Bim-BH3 fluorescence polarization. inhibition, % at 10.9 µM;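 active = inhibition above the mean inhibition of all tested compounds plus 3 SD, set per campaign, cut at about 40% in these data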;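 note: 0% = DMSO wells and 100% = unlabeled Bim-BH3 peptide control; higher means more loss of mP so more displacement of Bim peptide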
GLD1 RNA confirm – confirmation of C. elegans GLD-1 TGE RNA binding inhibitors; shares compounds with GLD-1 RNA inh; GLD-1/FL-TGE RNA fluorescence polarization, biochemical; inhibition, % at 5.96 µM; 550 compounds, 10% hits; AID 2459;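 active = average inhibition across triplicates above the hit cutoff set in the primary screen, cut at about 32% in these data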;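 note: 0% = GLD-1 with RNA probe and DMSO and 100% = wells lacking GLD-1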
Starred values were filed as active, the others as inactive; . = not tested or not shown.

SMILES	Mcl1 Bid PPI	Bcl-xL primary	Bim-Mcl-1	Mcl1-Noxa inh	GLD-1 RNA inh	MCL1 BIM primary	GLD1 RNA confirm
Oc1cc(Nc2cccnc2)cc2cccnc12	.	.	.	.	4	.	.
COc1ccc(Nc2ncc3c(n2)CC(c2ccc(OC)cc2)CC3=O)cc1 (stereo unspecified)	3	4	0	11	45*	-1	1
O=C(COC(=O)c1ccco1)NCc1ccc2c(c1)OCO2	-19	0	.	13	-4	2	.
COc1ccc(NC(=O)Cc2nnc(SCC(=O)c3ccccc3)n2C)cc1	.	-5	.	.	0	-1	.
CSc1ccc(CN(C)CC(=O)NC(C)c2ccccc2)cc1 (stereo unspecified)	-5	-1	1	2	54*	-5	-2
CN1CCN(C(=S)c2ccc([N+](=O)[O-])cc2)CC1	-12	3	-6	-10	79*	2	0
Oc1ccc(/C=N/Nc2cc(N3CCCC3)nc(N3CCCC3)n2)cc1	-55	17	0	15	39*	24	38*
COc1ccc(CNC(=O)C2CCN(S(=O)(=O)N3CCCCC3)CC2)c(OC)c1	.	5	.	.	8	0	.
CS(=O)(=O)Cc1ccc(C(=O)NC2CCSc3ccccc32)cc1 (stereo unspecified)	.	4	.	.	-9	7	.
Cc1ccc(S(=O)(=O)Nc2cc3c(C(=O)Nc4ccccc4)c(C)oc3c3ccccc23)cc1	-26	21	0	36	128*	22	105*
CCOC(=O)c1cc2c(ccn2C)n1CC(=O)N1CCN(c2cccc(C(F)(F)F)c2)CC1	-39	2	0	-7	40*	4	47*
Clc1ccc(/C=N/c2c(-c3ccco3)nc3ccccn23)cc1	-44	39*	3	50	45*	47*	44*
COc1ccc(-c2n[nH]c(=S)n2-c2ccc3c(c2)OCCO3)cc1	-52	-15	-3	45	4	-13	.
N#CCCn1cc(/C=C/C(=O)O)c(-c2ccc(F)cc2)n1	-14	2	2	-2	3	1	.
Cc1cc(C)cc(N(C(=O)c2csnn2)C(C(=O)NC2CCCC2)c2cccnc2)c1 (stereo unspecified)	.	1	.	.	-1	0	.
CCN1CCN(C(c2cccs2)C(C)NC(=O)c2cccc(OC)c2)CC1 (stereo unspecified)	.	2	.	.	-1	6	.
CCN1C(=O)N/C(=C/c2ccc(C)o2)C1=O	-81	22	-5	25	43*	28	-10
CCN(CC)C(=O)CSc1nnc2nnc3cc(C)ccc3n12	-12	28	.	-3	42*	32	23
C=CCOCC(O)Cn1c(N2CCCC2)nc2c1c(=O)[nH]c(=O)n2C (stereo unspecified)	.	3	.	.	4	8	.
Cc1c(C(=O)N2CCOCC2)c(S(=O)(=O)N2CCN(c3ccc(Cl)cc3)CC2)c(C)n1C	.	8	.	.	10	7	.
COc1cc(/C=C(\C#N)c2nc3ccccc3[nH]2)cc(Br)c1OCc1ccc(F)cc1	7	5	0	28	97*	-5	-2
Cc1ccc(/C=C2/NC(=O)N(Cc3ccccc3F)C2=O)o1	26	18	-8	-17	34*	27	-50
COc1ccc(NC(=O)c2ccc(OC)c(S(=O)(=O)N3CCCCC3C)c2)cn1 (stereo unspecified)	.	51*	.	.	33*	48*	28
CCN(C(=O)COC(=O)c1cc(-c2cccs2)nc2ccccc12)C1CCS(=O)(=O)C1 (stereo unspecified)	-24	1	0	2	6	5	.
O=C1c2ccc3c4c(ccc(c24)C(=O)N1c1cccc(O)c1)C(=O)N(c1cccc(O)c1)C3=O	-50	8	.	49	1	8	.
COCCN(C(=O)COC(=O)CSc1ccc2ccccc2c1)c1c(N)n(Cc2ccccc2)c(=O)[nH]c1=O	.	-11	.	.	1	-8	.
O=C(O)c1ccccc1NCc1ccco1	-22	3	.	5	-3	11	.
Cc1nnc2n1N=C(c1ccc(F)cc1F)CS2	.	3	.	.	4	8	.
CCc1cccc(NC(=O)CCCn2nc(CC)n3c(cc4occc43)c2=O)c1	.	30	.	.	31*	31	-3
O=[N+]([O-])c1cc(Br)c(O)c(C=Nc2ccc(N3CCOCC3)cc2)c1	-47	17	2	35	2	26	.

Screening results from PubChem.
